KCNQ2 pot: potentiators of rat KCNQ2 potassium channel. O88943. CHO-K1 KCNQ2, FluxOR thallium flux fluorescence; stronger effect = higher value. B-score at 10 µM. hit rate 0.54% among 310,000;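 active means fluorescence ratio B-score at least 3 SD of library B-scores, with initial fluorescence B-score within 3 of them, cut at about 5.3 in these data; same plate scores as AID 2156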;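 further: B-score of peak minus minimum over baseline fluorescence ratio after K+ and Tl+ stimulus; positive B-score means potentiation of KCNQ2 with more thallium influx and brighter signal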
KCNQ2 inh: inhibitors of rat KCNQ2 potassium channel; O88943; CHO-K1 KCNQ2, FluxOR thallium flux, 20 min; stronger effect = lower value; B-score at 10 µM; hit rate 1.1% among 310,000; AID 2156;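 active means fluorescence ratio B-score at most minus 3 library SDs, with starting brightness B-score within 2 library SDs, cut at about -5.5 in these data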
Kir21 confirm: confirmation of mouse Kir2.1 potassium channel inhibitors; shares compounds with KCNQ2 pot; Kir2.1-expressing cells, FluxOR thallium flux fluorescence; stronger effect = lower value; Tl flux remaining, % of negative control (stronger effect = lower value), % at 10 µM; hit rate 41% among 2,300;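 active means Primary-screen hit whose thallium flux fell at least 3 control SD below untreated wells in both duplicates, with normal baseline fluorescence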;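 further: 0% = blank wells without stimulus and 100% = stimulated no-compound controls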
HEK293 Tl flux: alters thallium flux in parental HEK293 cells, Kir2.1 counter-screen. shares compounds with KCNQ2 pot. FluxOR thallium flux fluorescence; 0% = unstimulated blank wells. FluxOR signal as % of negative control (100 = no effect), % at 10 µM. hit rate 19% among 2,300;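 active means dye signal at least 3 control SD above or below untreated wells in both duplicates, raw fluorescence within 3, either direction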;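 further: percent is based on the flux ratio of peak minus minimum fluorescence over baseline F0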
CHO-K1 ctr: counter-screen for KCNQ2 potentiators: effect in parental CHO-K1 cells; shares compounds with KCNQ2 pot; hit rate 43% among 1,200; activity increase over 3SD of controls, % at 10 µM; FluxOR thallium flux fluorescence; zero = vehicle mean+3SD, 100% = vehicle-minus-blank window;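 active means signal rise of at least 3 SD above the untreated control mean, in both duplicate wells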;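 further: counter screen of KCNQ2 potentiator hits so any rise reflects channel-independent effects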
KCNQ1 pot spec: selectivity of KCNQ2 potentiators: effect on human KCNQ1; activation over 3SD threshold, % at 10 µM; hit rate 28% among 1,200; AID 2283; CHO KCNQ1 stable, FluxOR thallium flux fluorescence; beyond 3SD, as % of vehicle-control signal; shares compounds with KCNQ2 pot;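 active means fluorescence ratio rise of at least 3 SD of vehicle wells above their mean, in both replicate wells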;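 further: 0% = vehicle mean plus 3 SD and 100% = vehicle minus unstimulated blank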
KCNQ2 pot confirm: rat KCNQ2 channel potentiator confirmation; shares compounds with KCNQ2 pot; CHO-KCNQ2 cells, FluxOR thallium flux fluorescence; potentiation, less the hit threshold, % at 10 µM; hit rate 68% among 1,200; AID 2287;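 active means fluorescence ratio rising 3 SD or more over the vehicle control mean in both replicates, plus primary screen hit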;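 further: peak minus minimum thallium fluorescence divided by baseline after K/Tl stimulus; 0% = vehicle mean plus 3 SD and 100% = vehicle minus unstimulated blank difference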
Kir2-1 sel: mouse Kir2.1 off-target activity of KCNQ2 potentiators; shares compounds with KCNQ2 pot; HEK293 Kir2.1, FluxOR thallium flux fluorescence; activity over 3SD threshold, % at 10 µM; hit rate 2% among 1,200; AID 2345;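 active means fluorescence ratio rise of at least 3 SD above the vehicle-control mean, seen in both replicates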;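 further: 0% = vehicle mean plus 3 SD and 100% = vehicle minus no-stimulus blank window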
KCNQ2 W236L MoA: KCNQ2 potentiators acting on retigabine-insensitive rat KCNQ2 W236L mutant. hit rate 10% among 940. current increase over 3SD of negative controls (%), stronger effect = higher value, % at 25 µM. CHO KCNQ2-W236L, automated patch clamp current. shares compounds with KCNQ2 pot;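 active means current increase at least 3 SD of the untreated controls above them in both duplicate recordings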
Target sequence (O88943 whole entry W236L, looked up): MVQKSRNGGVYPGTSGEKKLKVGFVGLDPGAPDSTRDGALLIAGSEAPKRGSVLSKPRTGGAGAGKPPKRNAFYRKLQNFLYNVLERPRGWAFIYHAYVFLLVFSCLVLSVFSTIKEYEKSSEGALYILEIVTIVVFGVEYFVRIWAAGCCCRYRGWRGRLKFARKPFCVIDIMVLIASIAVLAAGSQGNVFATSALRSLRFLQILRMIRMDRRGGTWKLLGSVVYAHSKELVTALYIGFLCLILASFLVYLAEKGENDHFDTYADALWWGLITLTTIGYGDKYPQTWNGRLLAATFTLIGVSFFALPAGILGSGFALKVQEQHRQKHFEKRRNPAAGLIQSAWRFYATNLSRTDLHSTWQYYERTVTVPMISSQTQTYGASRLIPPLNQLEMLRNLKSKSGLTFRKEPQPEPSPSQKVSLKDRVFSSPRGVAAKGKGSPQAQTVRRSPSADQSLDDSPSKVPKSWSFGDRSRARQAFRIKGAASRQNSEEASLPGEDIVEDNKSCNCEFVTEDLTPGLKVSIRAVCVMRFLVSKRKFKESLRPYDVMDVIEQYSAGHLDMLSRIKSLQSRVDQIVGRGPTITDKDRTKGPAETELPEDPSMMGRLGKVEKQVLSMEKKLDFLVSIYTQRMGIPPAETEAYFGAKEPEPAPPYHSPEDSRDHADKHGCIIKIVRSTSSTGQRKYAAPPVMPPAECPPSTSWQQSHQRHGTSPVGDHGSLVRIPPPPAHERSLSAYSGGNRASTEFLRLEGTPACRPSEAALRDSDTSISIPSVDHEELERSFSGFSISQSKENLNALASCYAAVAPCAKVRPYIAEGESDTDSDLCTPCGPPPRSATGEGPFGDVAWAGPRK
* hit, by the source's call; i = inactive; nt = no result shown. An excerpt weighted towards active compounds, which were near 1.6% of everything screened.

SMILES | KCNQ2 pot | KCNQ2 inh | Kir21 confirm | HEK293 Tl flux | others
CC(=O)N1CCN(C2=Nc3cccc4cccc2c34)CC1 | nt | i | nt | nt
CC(=O)NNC(=O)CCn1nnc(-c2ccc(Cl)cc2)n1 | 1.7 | i | nt | nt
Cn1c(=O)c2c(nc(Br)n2Cc2ccccc2Cl)n(C)c1=O | nt | i | nt | nt
COCCNS(=O)(=O)c1cc(OC)ccc1OC | nt | i | nt | nt
C=CCn1c(=S)[nH]c2cc(-c3ccccc3)sc2c1=O | 2.8 | i | nt | nt
CC(=O)c1ccc(C(=O)N2CCCC(CNC(=O)c3ccccc3Cl)C2)cc1 (centres undefined) | nt | i | nt | nt
CC1(c2ccc3ccccc3c2)NC(=O)N(CC(=O)NCC(C)(C)N2CCOCC2)C1=O (centres undefined) | 0.88 | i | nt | nt
CCOC(=O)C1CCCc2c1[nH]c1c(C(N)=O)cccc21 (centres undefined) | 9.7* | i | i | i | CHO-K1 ctr=3.7*;KCNQ1 pot spec=-15;KCNQ2 pot confirm=34*;Kir2-1 sel=-48;KCNQ2 W236L MoA=i
Cc1ccc2nc3c(c(N)c2c1)CCN3C | 0.24 | i | nt | nt
N#CC1=C(N)N(c2ccccc2)C(c2cccc([N+](=O)[O-])c2)C1(C#N)C#N (centres undefined) | nt | i | 59%* | 72%*
COc1ccc(NC(=O)c2ccc3[nH]c(C)c(C)c3c2)cc1 | 0.52 | i | nt | nt
COc1ccc(-c2oc3ccccc3c(=O)c2OC(C)=O)cc1 | 6.7* | i | i | 310%* | CHO-K1 ctr=89*;KCNQ1 pot spec=-21;KCNQ2 pot confirm=19*;Kir2-1 sel=-27;KCNQ2 W236L MoA=i
CCOc1ccc(Cl)cc1S(=O)(=O)N1CCC(C(=O)N2CCCC2)CC1 | 0.45 | i | nt | nt
O=C(CCC(=O)N1CCN(S(=O)(=O)c2ccc(Cl)cc2)CC1)Nc1ccc(Cl)cc1Cl | 0.1 | i | nt | nt
CCc1ccc(NC(=O)C(=O)NNC(=O)c2cccc(OC)c2)cc1 | 6.4* | i | i | 196%* | CHO-K1 ctr=5.0*;KCNQ1 pot spec=-13;KCNQ2 pot confirm=4.9*;Kir2-1 sel=-21;KCNQ2 W236L MoA=i
Cn1c(N)c(S(=O)(=O)NCc2ccc(F)cc2)c(=O)n(C)c1=O | nt | i | nt | nt
O=C(Nc1ccccc1Cc1ccccc1)c1ccncc1 | 1.2 | i | nt | nt
CN(C)c1cccc(C(=O)NCCCSc2ccccc2)c1 | nt | i | nt | nt
CCOc1ccc(C(C)=O)cc1CSc1nnnn1-c1ccc(O)cc1 | nt | i | 62%* | i
CCC(C)(C)NC(=O)C(c1ccc(F)cc1)N(CCOC)C(=O)CCC(=O)Nc1nccs1 (centres undefined) | 0.13 | i | nt | nt
COc1ccc2ncc(S(=O)(=O)c3ccccc3)c(N3CCN(c4ccccc4)CC3)c2c1 | nt | i | nt | nt
CC(Oc1ccc(Cl)cc1Cl)C(=O)N(C)c1ccccc1 (centres undefined) | nt | i | 50%* | i
Cc1nn(C)c(C(=O)N/N=C/c2cccnc2)c1Br | 0.02 | i | nt | nt
CC(C)[C@@H]1CC[C@@H](C)C[C@H]1OC(=O)C[n+]1cc(-c2ccc(Cl)cc2)n2c1CCCCC2 | nt | i | 25%* | i
COCCn1c(=S)[nH]c2sc3c(c2c1=O)CCCC3 | 10* | i | i | 326%* | CHO-K1 ctr=-24;KCNQ1 pot spec=35*;KCNQ2 pot confirm=34*;Kir2-1 sel=-8;KCNQ2 W236L MoA=i
SMILES | KCNQ2 pot | KCNQ2 inh | Kir21 confirm | HEK293 Tl flux | others
O=C(CCn1nnc2ccccc21)NNC(=O)C1CCCCC1 | nt | i | nt | nt
COc1ccc(CCN(C)C(=O)c2oc3ccccc3c2C)cc1OC | 0.42 | i | 38%* | i
CCOc1ccc(S(=O)(=O)NCCC(=O)NCC(c2cccs2)N2CCOCC2)cc1 (centres undefined) | 1.6 | i | nt | nt
CCC(=O)N(CCC(Cc1ccccc1)c1ccco1)Cc1ccco1 (centres undefined) | nt | i | 54%* | i
CCOC(=O)c1cccc(Nc2ncnc3ccc(C)cc23)c1 | 1.7 | i | 52%* | i
COc1ccc(CN2C(=O)c3ccccc3C2=O)cc1C(=O)O | nt | i | nt | nt
Cn1c(=O)[nH]c(=O)c2c1nc(N1CCN(CCO)CC1)n2Cc1ccccc1 | nt | i | nt | nt
CCCCCCC(O)(c1ccccc1)C(CN1CCOCC1)c1ccccc1 (centres undefined) | 0.4 | i | nt | nt
COc1ccc(OCC(=O)Nn2c(-c3cccc(OC)c3)nc3ccccc3c2=O)cc1 | nt | i | nt | nt
CNS(=O)(=O)c1ccc2c(c1)oc(=O)c1cc(S(=O)(=O)NC)ccc12 | nt | i | nt | nt
Cc1ccc(NC(=O)NCC2CC2(Cl)Cl)cc1 (centres undefined) | 10* | i | i | i | CHO-K1 ctr=22*;KCNQ1 pot spec=-21;KCNQ2 pot confirm=-1;Kir2-1 sel=-31;KCNQ2 W236L MoA=i
Cc1ccc(Cc2c[nH]c(=S)s2)cc1 | 7.9* | i | i | 386%* | CHO-K1 ctr=-3;KCNQ1 pot spec=-10;KCNQ2 pot confirm=63*;Kir2-1 sel=-18;KCNQ2 W236L MoA=i
OCCN1CCN(CCCN2c3ccccc3Sc3ccc(C(F)(F)F)cc32)CC1 | nt | i | 30%* | i
CCOc1cc(CNCC(C)C)cc(Cl)c1OCc1ccccc1 | nt | i | 20%* | i
COc1ccc(C2=Nc3ccc(C)cc3C(c3ccccc3)N2CC(=O)NN)cc1 (centres undefined) | 2.7 | i | nt | nt
CC(NC(=O)COC(=O)C1CCC1)c1ccccc1 (centres undefined) | nt | i | nt | nt
CC(C)(C)C(=O)/C=C/Nc1ccccc1O | 9* | i | i | 71%* | CHO-K1 ctr=-12;KCNQ1 pot spec=78*;KCNQ2 pot confirm=59*;Kir2-1 sel=-14;KCNQ2 W236L MoA=1.6%*
Cc1nc(NC(=O)c2ccccc2)sc1C1(C)CC(c2ccc(OC(F)(F)F)cc2)=NO1 (centres undefined) | nt | i | nt | nt
COc1cccc(NC(=O)Nc2ccncc2)c1 | 0.23 | i | nt | nt
Cc1ccccc1Nc1ccc([N+](=O)[O-])cn1 | 0.83 | i | nt | nt
Cc1ccc(SCC(=O)OCC(=O)N(C)CC(=O)Nc2ccc(F)cc2)cc1C | 7* | i | i | i | CHO-K1 ctr=10*;KCNQ1 pot spec=1.0*;KCNQ2 pot confirm=-2;Kir2-1 sel=-35;KCNQ2 W236L MoA=i
Cc1ccc(-n2nnnc2-c2ccccc2)cc1 | nt | i | nt | nt
CCS(=O)(=O)N1CCC(N2CCC(C)CC2)CC1 | 0.32 | i | nt | nt
Cc1ccccc1C(=O)O/N=C(\N)c1ccccc1 | nt | i | nt | nt
